From ChEMBL document CHEMBL3433997, “St. Jude Leishmania screening dataset” (2016)

Assays:
Format in all cases: functional
[1] = molecular target: Solute carrier family 2, facilitated glucose transporter member 1 (Homo sapiens) (UniProt P11166); assay: ST_JUDE_LEISH: Cytotoxicity at 2uM final concentration against transgenic Leishmania Mexicana promastigotes LmGLUT1 that are glucose transport deficient and complemented with the human glucose transporter GLUT1. Activity is measured by DNA content using SYBR green in vitro
[2] = molecular target: Hexose transporter 1 (Plasmodium falciparum) (UniProt O97467); assay: ST_JUDE_LEISH: Cytotoxicity at 2uM final concentration against transgenic Leishmania Mexicana promastigotes LmPfHT that are glucose transport deficient and complemented with the Plasmodium falciparum hexose transporter. Activity is measured by DNA content using SYBR green in vitro
[3] = molecular target: Glucose transporter (Leishmania mexicana) (UniProt O61059); assay: ST_JUDE_LEISH: Cytotoxicity at 2uM final concentration against transgenic Leishmania Mexicana promastigotes LmGT2 that are glucose transport deficient and complemented with the L. Mexicana glucose transporter 2. Activity is measured by DNA content using SYBR green in vitro

Chain of Solute carrier family 2, facilitated glucose transporter member 1 (Homo sapiens) (P11166 whole entry): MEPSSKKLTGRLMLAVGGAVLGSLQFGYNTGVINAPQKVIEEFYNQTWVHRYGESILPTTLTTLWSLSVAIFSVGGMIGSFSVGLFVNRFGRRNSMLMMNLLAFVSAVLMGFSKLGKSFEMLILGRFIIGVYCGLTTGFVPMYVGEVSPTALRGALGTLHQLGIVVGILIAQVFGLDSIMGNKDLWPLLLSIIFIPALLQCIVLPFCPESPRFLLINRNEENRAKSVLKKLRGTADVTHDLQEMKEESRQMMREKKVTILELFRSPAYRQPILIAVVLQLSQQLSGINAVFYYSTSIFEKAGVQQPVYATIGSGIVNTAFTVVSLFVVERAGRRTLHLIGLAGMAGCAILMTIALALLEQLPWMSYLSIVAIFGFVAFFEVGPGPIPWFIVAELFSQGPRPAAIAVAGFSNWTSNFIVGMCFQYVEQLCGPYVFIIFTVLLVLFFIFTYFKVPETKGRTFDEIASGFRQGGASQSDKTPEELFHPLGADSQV

Work on COc1ccc(CNC(=O)Nc2cccc(-c3csc(NC(=N)N)n3)c2)cc1 yielded an inhibition [1] of -2.22%, an inhibition [2] of -0.98% and an inhibition [3] of 1.03%.
Compound CC(C)CN1CCN(CCNc2c3ccccc3nc3ccccc23)CC1 has an inhibition [1] of 83%, an inhibition [2] of 83.1% and an inhibition [3] of 81.3%.
In the case of CCCc1cc(NCc2ccncc2)nc(Nc2ccc(F)cc2)n1, the inhibition [1] is reported as 13.4%, the inhibition [2] is reported as 8.66% and the inhibition [3] is reported as 2.99%.
Compound CS(=O)(=O)Nc1ccc2[nH]cc(C3CCN(CCCCCNC(=O)/C=C/c4ccc(Cl)c(Cl)c4)CC3)c2c1 has an inhibition [1] of 3.05%, an inhibition [2] of 3.77% and an inhibition [3] of 3.35%.
CCc1cc(C(=O)c2cccc(C)c2)c(NC(=O)CN2CCN(C(=O)c3ccco3)CC2)s1 showed an inhibition [1] of 2.38%, an inhibition [2] of 2.67% and an inhibition [3] of 2.44%.
For CC(C)c1ccc(CN2CCC(NC(=O)c3ccc(-c4cccc(F)c4)s3)CC2)cc1, the inhibition [1] was 1.18%, the inhibition [2] was -0.01% and the inhibition [3] was -0.6%.
In the case of Cc1cccc2nc(-c3cccc(-c4cccc(NC(=O)Cc5ccc[n+]([O-])c5)c4)c3)[nH]c12, the inhibition [1] is reported as 1.71%, the inhibition [2] is reported as 1.78% and the inhibition [3] is reported as 0.81%.
For O=C(Nc1cccc(-c2ccc(-c3nc4cc(C(F)(F)F)ccc4[nH]3)s2)c1)c1c[nH]cn1, the inhibition [1] was 0.15%, the inhibition [2] was -0.45% and the inhibition [3] was 0.77%.
For CCCCCCN1CCCN(Cc2ccc(C(=O)Nc3ccc(C(C)C)cc3)cc2)CC1, the inhibition [1] was 5.84%, the inhibition [2] was 7.26% and the inhibition [3] was 4.28%.
Cc1cc(NCC2CCN(CC3CCCCC3)C2)nc(Nc2ccc(Br)cc2)n1 (centres undefined) was tested, and the inhibition [1] was 8.49%, the inhibition [2] was 7.88% and the inhibition [3] was 3.47%.
Compound CCC(CC)NCc1c(O)ccc2c(CNC(CC)CC)c(O)ccc12 has an inhibition [1] of -1.88%, an inhibition [2] of -0.71% and an inhibition [3] of -1.57%.
With Nc1nccc2ccc(-c3cccnc3)cc12 the inhibition [1] was 3.94%, the inhibition [2] was 5.14% and the inhibition [3] was 4.83%.
Cc1cc(NCc2ccc(F)cc2)nc2cc(O)ccc12 showed an inhibition [1] of 2.81%, an inhibition [2] of 3.64% and an inhibition [3] of 1.59%.
